The values below come from paper PMC5700166.

In the experiment the target is T1, GST-Nv-NF-kB (Ser allele) (Nematostella vectensis, UniProt A7UNT2 2-411).
T1 sequence: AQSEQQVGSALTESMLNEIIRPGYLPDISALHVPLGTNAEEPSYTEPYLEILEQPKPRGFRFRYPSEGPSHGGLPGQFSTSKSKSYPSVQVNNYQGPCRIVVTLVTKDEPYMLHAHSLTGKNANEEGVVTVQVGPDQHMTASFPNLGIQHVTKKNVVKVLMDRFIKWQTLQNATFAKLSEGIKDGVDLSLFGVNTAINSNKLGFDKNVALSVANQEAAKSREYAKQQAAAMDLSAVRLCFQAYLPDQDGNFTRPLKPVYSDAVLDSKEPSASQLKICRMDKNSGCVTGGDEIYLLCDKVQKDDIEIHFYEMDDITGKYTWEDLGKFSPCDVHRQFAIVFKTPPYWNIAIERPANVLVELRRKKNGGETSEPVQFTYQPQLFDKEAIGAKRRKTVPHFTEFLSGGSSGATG
Nature of the experiment: protein-binding microarray (PBM); PBM: ~300 nM protein, 6 mM HEPES pH 7.8, 80 mM KCl, 0.5 mM EDTA, 0.5 mM EGTA, 6% glycerol, 35 ng/ul poly-dIdC, 1% milk, 1 h, room temperature; Ap Aiptasia and Nv Nematostella (sea anemones) / Co Capsaspora / Aq Amphimedon (sponge) / Dm Drosophila / Hu human; RHD is the Rel homology domain; high values mean tight binding. The settings on record: dsDNA, one strand shown.
“CCGATTAACATCAGGGGGTATTATGATGTTAATCGGGTCTTGATTCGCTTGACGCTGCTG”: the binding signal was 6.38 z-score. “CCGATTAACATCAGAAAAACACCTGATGTTAATCGGGTCTTGATTCGCTTGACGCTGCTG” registered a binding signal of 4.39 z-score. “CCGATTAACATCACAGCAGTACCTGATGTTAATCGGGTCTTGATTCGCTTGACGCTGCTG” displayed a binding signal of 3.01 z-score.

As to “CCGATTAACATCACGGGGGGGGCTGATGTTAATCGGGTCTTGATTCGCTTGACGCTGCTG”, the binding signal stood at 2.3 z-score. The value for “CCGATTAACATCAAAACACCCCTTGATGTTAATCGGGTCTTGATTCGCTTGACGCTGCTG” was 2.64 z-score; that for “CCGATTAACATCAACTCCCCCCCTGATGTTAATCGGGTCTTGATTCGCTTGACGCTGCTG” was 4.48 z-score; that for “CCGATTAACATCAGGGGTTTTACTGATGTTAATCGGGTCTTGATTCGCTTGACGCTGCTG” was 4.36 z-score.

In the case of “CCGATTAACATCAATCCACCCCCTGATGTTAATCGGGTCTTGATTCGCTTGACGCTGCTG”, the binding signal is 3.94 z-score.

Take “CCGATTAACATCAGGGCATGCCCTGATGTTAATCGGGTCTTGATTCGCTTGACGCTGCTG”: the binding signal came to 1.33 z-score. The value for “CCGATTAACATCAAAAACCACCCTGATGTTAATCGGGTCTTGATTCGCTTGACGCTGCTG” was 4.22 z-score; that for “CCGATTAACATCAAACCCCCCCATGATGTTAATCGGGTCTTGATTCGCTTGACGCTGCTG” was 4.41 z-score; that for “CCGATTAACATCAAGGGGGGAGATGATGTTAATCGGGTCTTGATTCGCTTGACGCTGCTG” was 4.86 z-score.

“CCGATTAACATCAAACAGTCCCCTGATGTTAATCGGGTCTTGATTCGCTTGACGCTGCTG” returned a binding signal of 4.53 z-score. In the case of “CCGATTAACATCACTAATCCCCCTGATGTTAATCGGGTCTTGATTCGCTTGACGCTGCTG” it was 6.57 z-score; in that of “CCGATTAACATCAGGGGGGGGAATGATGTTAATCGGGTCTTGATTCGCTTGACGCTGCTG”, 6.53 z-score; in that of “CCGATTAACATCAGGATATCCCCTGATGTTAATCGGGTCTTGATTCGCTTGACGCTGCTG”, 6.27 z-score. In the case of “CCGATTAACATCAATAAAATCCCTGATGTTAATCGGGTCTTGATTCGCTTGACGCTGCTG” it was 4.09 z-score; in that of “CCGATTAACATCAGATCCCCCCCTGATGTTAATCGGGTCTTGATTCGCTTGACGCTGCTG”, 5.97 z-score; in that of “CCGATTAACATCAAGGGGGGGAGTGATGTTAATCGGGTCTTGATTCGCTTGACGCTGCTG”, 4.08 z-score. The value for “CCGATTAACATCACGCATCCCCCTGATGTTAATCGGGTCTTGATTCGCTTGACGCTGCTG” was 6.09 z-score. As to “CCGATTAACATCAAACATCCCCCTGATGTTAATCGGGTCTTGATTCGCTTGACGCTGCTG”, the binding signal amounted to 6.41 z-score.

In turn, “CCGATTAACATCAGGGATGCCCCTGATGTTAATCGGGTCTTGATTCGCTTGACGCTGCTG” came in with a binding signal of 4.08 z-score. The value for “CCGATTAACATCAGGGGGAGGGATGATGTTAATCGGGTCTTGATTCGCTTGACGCTGCTG” was 4.98 z-score.

“CCGATTAACATCATTTTACCTTGTGATGTTAATCGGGTCTTGATTCGCTTGACGCTGCTG” registered a binding signal of 3.39 z-score. In the case of “CCGATTAACATCAGAAAATCACCTGATGTTAATCGGGTCTTGATTCGCTTGACGCTGCTG” it was 4.87 z-score; in that of “CCGATTAACATCAGGGGGAGTTATGATGTTAATCGGGTCTTGATTCGCTTGACGCTGCTG”, 6.11 z-score. The value for “CCGATTAACATCAATCCCCCCCCTGATGTTAATCGGGTCTTGATTCGCTTGACGCTGCTG” was 6.45 z-score; that for “CCGATTAACATCACTCCCCCCCCTGATGTTAATCGGGTCTTGATTCGCTTGACGCTGCTG” was 4.8 z-score; that for “CCGATTAACATCATCCCCCCCCATGATGTTAATCGGGTCTTGATTCGCTTGACGCTGCTG” was 4 z-score. In the case of “CCGATTAACATCAAGGGGGGGATTGATGTTAATCGGGTCTTGATTCGCTTGACGCTGCTG” it was 6.32 z-score; in that of “CCGATTAACATCAACTATCCCCCTGATGTTAATCGGGTCTTGATTCGCTTGACGCTGCTG”, 5.03 z-score; in that of “CCGATTAACATCAAGGGGGGGGCTGATGTTAATCGGGTCTTGATTCGCTTGACGCTGCTG”, 3.66 z-score. Consider “CCGATTAACATCAAACCTTCCCCTGATGTTAATCGGGTCTTGATTCGCTTGACGCTGCTG”, for which the binding signal amounted to 5.79 z-score. As for “CCGATTAACATCAGGACTGCCCCTGATGTTAATCGGGTCTTGATTCGCTTGACGCTGCTG”, the binding signal came out at 1.72 z-score. The value for “CCGATTAACATCAGAGTATCCCCTGATGTTAATCGGGTCTTGATTCGCTTGACGCTGCTG” was 5.44 z-score. The value for “CCGATTAACATCAGGGGGTTGCATGATGTTAATCGGGTCTTGATTCGCTTGACGCTGCTG” was 4.66 z-score; that for “CCGATTAACATCAAAACACCCCCTGATGTTAATCGGGTCTTGATTCGCTTGACGCTGCTG” was 5.6 z-score. For “CCGATTAACATCAGAAATTACCCTGATGTTAATCGGGTCTTGATTCGCTTGACGCTGCTG”, the binding signal was determined as 5.41 z-score.

Take “CCGATTAACATCAGGGCACCCCCTGATGTTAATCGGGTCTTGATTCGCTTGACGCTGCTG”: the binding signal was 3.83 z-score.
